# A selection: hits, their analogues and other compounds. The true share with any hit is near 7.5%.
# HCMV antiviral – human cytomegalovirus inhibition; activity change, negative = inhibition, % at 57.5 µM; 410,000 tested, 4.5% active; HFF cells, HCMV-luciferase reporter, 72 h; stronger effect = lower value; in the data active means activity change below about -60%; inconclusive means no clear call, values can overlap the other calls; inactive means above about -39%
#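 Compounds were evaluated in HFFs infected with an HCMV luciferase reporter virus (MOI 1 PFU/cell). Luciferase in lysates collected 72 h post infection served as the replication measure.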
# HCV inhibitor – blocks hepatitis C virus; Potency, µM (highest dose often 41.8 µM), for inactives: top-dose activity change, negative = inhibition, most hits filed as inhibitors; AID 651820; 340,000 tested, 3.4% active; Huh7.5.1 HCVcc-Cre infection, luciferase reporter, 44 h; further: potency means the concentration at half of the fitted maximal effect
#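 Seed cells (1,000/well) for 4 h; treat with compound and infect with HCVcc-Cre, moi about 0.5. Incubate 44 h, then detect luciferase activity.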
# FMDV antiviral – antivirals against foot and mouth disease virus; 410,000 tested, 1.2% active; FMDV antiviral cell-based qHTS; Potency, µM (highest dose often 57.9 µM), inactives show at the top dose activity change, negative = inhibition, actives largely listed as inhibitors; calls by dose curve; tested in HEK293T cells; further: read-out not given here; potency means the concentration at half of the fitted maximal effect; nearly all actives have a fitted effect of over 45% in size
# FBPA Giardia inh – blocks Giardia fructose-bisphosphate aldolase activity. purified Giardia FBPA. Potency, µM (doses to about 59.6 µM), for inactives: at the highest dose activity, negative = inhibition, hits mostly inhibitors. 290,000 tested, 0.71% active. AID 2451; further: potency means the concentration at half of the fitted maximal effect; nearly all actives have a fitted effect of over 55% in size
# Target sequence (A8B2U2 whole entry, looked up): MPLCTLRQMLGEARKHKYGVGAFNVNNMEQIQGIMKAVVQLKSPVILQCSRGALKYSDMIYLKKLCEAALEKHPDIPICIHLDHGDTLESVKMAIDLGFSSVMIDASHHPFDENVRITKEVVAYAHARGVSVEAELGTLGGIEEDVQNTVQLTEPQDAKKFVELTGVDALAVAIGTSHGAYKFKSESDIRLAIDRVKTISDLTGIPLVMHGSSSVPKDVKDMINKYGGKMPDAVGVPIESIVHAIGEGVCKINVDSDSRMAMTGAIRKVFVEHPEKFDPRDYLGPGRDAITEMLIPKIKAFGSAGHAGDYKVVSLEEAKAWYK
#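 40 nM FBPA preincubated 10 min at RT with compound (up to 57.5 uM final), then substrate plus GAPDH/TPI/NAD/arsenate coupling and diaphorase/resazurin added. Fluorescence read after 20 min at RT, 525/598 nm.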
# VACV Venus inh – vaccinia inhibition (Venus reporter); Vaccinia virus Venus reporter expression, fluorescence; 330,000 tested, 0.46% active; Potency, µM (top dose mostly 36.5 µM), without a hit: at the highest dose activity change, negative = inhibition, actives largely listed as inhibitors; AID 720580; calls by dose curve; tested in A549 cells; further: potency means the concentration at half of the fitted maximal effect; nearly all actives have a fitted effect of over 30% in size
# VACV mCherry inh – inhibitors of vaccinia virus infection (mCherry reporter signal) | Vaccinia virus mCherry reporter infection, fluorescence | Potency, µM (titrated, usually from 36.5 µM), inactives show at the top dose activity change, negative = inhibition, actives largely listed as inhibitors | 310,000 tested, 0.63% active; calls by dose curve; tested in A549 cells; further: potency means the concentration at half of the fitted maximal effect; nearly all actives have a fitted effect of over 35% in size
# Active calls of the source: *; i = inactive; ? = inconclusive; / = not tested or not shown; ! = repeats disagree; [ ] = dose if it differs, or a comment. Unless noted, the call rests on the fitted dose curve; in most records, active means well fitted curve in the direction sought with a large enough effect; inconclusive means small, poorly fitted or top-dose-only effect, or another doubt; inactive means no such curve, though single readings can be large; an effect the other way counts as inactive or inconclusive. On the % scale 0 is the no-effect control and ±100 the full control effect.
SMILES,HCMV antiviral,HCV inhibitor,FMDV antiviral,FBPA Giardia inh,VACV Venus inh,VACV mCherry inh
Oc1ccc(-c2csc(-c3ccccc3)n2)cc1O,43,4.5µM*,50%,?,?,?
CN(CC[C@@H](Oc1ccc(C(F)(F)F)cc1)c1ccccc1)CC(=O)O,/,/,/,-10%,/,/
Cc1cc2c(Nc3ccc(O)cc3)ncnc2s1,-69*,?,14%,?,-14%,?
COc1ccc(Cl)cc1NC(=S)NN1CCOCC1,?,10%,7%,1%,-15%,-21%
CN(C)CC/C=C1/c2ccccc2Sc2c(O)cc(Cl)cc21,-22,?,-6%,?,?,/
O=C(NN=Cc1cccc([N+](=O)[O-])c1)c1cc(-c2cccnc2)nc2ccccc12,-14,?,28µM*,/,/,/
COc1ccc(OC)c(NC(=O)CN(C)S(=O)(=O)c2ccc3[nH]c4c(c3c2)CCCC4)c1,-15,/,0%,/,-4%,-14%
O=C(CCCN1C(=O)/C(=C\c2cccs2)SC1=S)Nc1ccccn1,-97*,25µM*,4%,-12%,12%,i
COc1ccc(NC(=O)CN2C(=O)C(=O)N(C3CCCC3)C2=O)c(OC)c1,49,3%,-15%,/,/,/
Cc1cc(C(=O)CSc2nc3ccccc3[nH]2)c(C)n1CC1CCCO1 (stereo not given),-99*,1.4µM*,11µM*,0%,-18%,-28%
COc1ccccc1N1CCN(c2nc(CNC(=O)c3ccc4c(c3)OCO4)nc3ccccc23)CC1,/,/,?,/,-14%,i
COC(=O)[C@@]1(Cc2ccccc2)[C@@H]2[C@@H](CC(=O)[C@H]2CC(=O)C(=O)N(C)C)CN1C(=O)c1ccccc1,/,/,/,-6%,/,/
COc1ccc(CCNC(=O)CNCCc2ccc(F)cc2)cc1,-18,-13%,-23%,-29%,/,/
Cc1nc(N)sc1-c1csc(Nc2cccc(O)c2)n1,70,?,-28%,?,-20%,?
O=C(c1cccc(S(=O)(=O)N2CCN(c3ccc(F)cc3)CC2)c1)N1CCCC(C(F)(F)F)C1 (stereo not given),-61*,?,?,/,-28%,?
CC(C)Cn1c(N)c(C(=O)COC(=O)c2cc(-c3ccccc3)nc3ccccc23)c(=O)n(C)c1=O,-14,?,?,-10%,-22%,i
Cc1nnc(N2CCC(C(=O)NCCc3ccccc3)CC2)c2nn(-c3ccccc3)c(C)c12,0,/,0%,/,1%,-15%
COc1ccc2c3c(cccc13)C(=O)CC2,-71*,-9%,-11%,18%,42%,-18%
CCc1nc2sc3c(O)cc(=O)[nH]c3c2cc1C,-81*,2%,-1%,4%,-12%,i
NC(=O)c1cc2ccc(O)cc2oc1=Nc1ccccc1,-82*,13%,4%,7%,-13%,-12%
COc1ccccc1C1CC(=O)Oc2cc(C)c(Cl)cc21 (stereo not given),-10,12%,-6%,-7%[89.2 µM],-22%,-2%
O=c1[nH]c2ccc(NCc3ccc(-c4ccc(F)cc4)o3)cc2[nH]1,-6,/,-33%,/,-15%,i
COc1ccc([C@H]2/C=C\CN(C(=O)CC(C)(C)C)[C@@H](C)C(=O)N2Cc2ccc(F)cc2)cc1,-60*,5%,?,/,-11%,i
COC(=O)CNc1n[nH]c(=S)[nH]c1=O,29,23%,-22%,?,-12%,-13%
Cc1[nH]c2ccccc2c1/C=C/c1nc2ccccc2c(=O)n1-c1cccc([N+](=O)[O-])c1,-86*,8%,-15%,-4%,-13%,-27%
SMILES,HCMV antiviral,HCV inhibitor,FMDV antiviral,FBPA Giardia inh,VACV Venus inh,VACV mCherry inh
COc1cc2c(-c3ccc4cc[nH]c4c3)c(-c3ccsc3)oc(=O)c2cc1OC,?,?,11%,/,-16%,-19%
CC(C)CN(CC(C)C)c1ccc(/C=C/c2ccnc3ccccc23)cc1,/,/,/,/,41%,20%
COc1cc2cc(C(=O)N3CCN(Cc4ccc5c(c4)OCO5)CC3)[nH]c2cc1OC,-92*,?,-19%,4%,/,/
CC/C(=C/c1ccccc1OC)c1cc(-c2ccccc2)cc2oc3ccccc3c12,/,/,/,/,-20%,i
COc1ccc(CNC(=O)c2sccc2-c2ccccc2)cc1OC,-71*,-30%,?,/,/,/
CC(C)c1onc(C(=O)NCc2cccs2)c1[N+](=O)[O-],-68*,12%,0%,0%,-10%,i
COC1C(=O)CCC2(CO2)C1(O)C1(C)OC1CC=C(C)C (stereo not given),-76*,/,/,/,/,/
O=C(CCCN1C(=O)/C(=C\c2cccs2)SC1=S)Nc1ccc(O)cc1,-99*,?,-11%,/,?,?
Cc1ccc(S(=O)(=O)c2nc(-c3cccc(Br)c3)oc2N2CCCCCC2)cc1,9,/,20%,/,-17%,-16%
COc1ccc(NC(=O)CSc2ccccc2)cn1,-103*,-6%,33%,-24%,4%,-28%
O=C(CCl)NC(Cc1c[nH]c2ccc(OCc3ccccc3)cc12)C(=O)O (stereo not given),-18,13%,1%,6%,/,/
Cc1ccc(S(=O)(=O)N2CCCc3cc(NS(=O)(=O)c4ccc(F)cc4)ccc32)cc1,?,/,-25%,/,-9%,-11%
O=C1C(=O)c2ccc(-c3ccccc3)cc2-c2ccccc21,-99*,4.5µM*,14µM*,0.28µM*,/,/
C=CCn1c(NCc2ccc(OC)cc2O)nc2ccccc21,29,?,49%,9%,/,/
O=C(Nc1ccccc1OC(F)F)c1cc2c(s1)CCC2,-16,?,0%,2%,-14%,-22%
Clc1ccc(C[n+]2cc(-c3ccccc3)n3c2CCCCC3)c(Cl)c1,-78*,-30%,?,4%,/,/
O=C(c1cc(-c2cccs2)on1)N1CCN(C(c2ccccc2)c2ccccc2)CC1,?,2.8µM*,-21%,1%,-13%,-14%
CC(C)c1cc(C(=O)N2CCCC(N3CCN(c4ccc(F)cc4)CC3)C2)n(C)n1 (stereo not given),-64*,?,?,-15%,/,/
C#CCN(C[C@H]1[C@H](OC(=O)NC2CCCC2)[C@H](OC(=O)NC2CCCC2)C[C@@H](C(=O)OC)[C@H]1C(=O)OC)S(=O)(=O)c1ccc(C)cc1,5,/,?,/,?,-23%
COc1ccc(-c2oc3cc(O)c(OC)c(O)c3c(=O)c2OC)cc1O,-62*,3%,20%,/,?,?
COc1ccc(C(=O)N2CCN(C(=O)C3CCCO3)CC2)cc1[N+](=O)[O-] (stereo not given),-10,7%,-7%,/,/,/
Cc1nnn(C23CC4CC(CC(C4)C2)C3)n1,20,8%,1%,-6%,/,/
C=C(C)COc1ccc(-c2[nH]ncc2Oc2ccc(OC)cc2)c(O)c1,-33,?,23%,-8%,?,14µM*
CCn1c(=O)c2cc(C(=O)NC3CCCCCC3)sc2c2ccccc21,?,/,22%,/,-10%,-10%
